In PubChem BioAssay (NCATS):
Inconclusive results are not listed. Entries that show only a call come without a potency. Unmarked numbers belong to inactive results. Activity calls are given as the source filed them. Calls come from the whole dose curve; as a rule, active = well fitted inhibition curve with a large enough effect; inconclusive = small, poorly fitted or top-dose-only effect; inactive = flat fitted curve, though single readings scatter. *1 amine or outer side, *2 acyl side, *3 side chain or, on linkers, in order; H or OH if unused. Where a SMILES comes first, the peptide text is derived from it. Bridges are numbered along the chain shown (N, C = ends). X6 = O=C(CCC[*:2])[*:1]

Molecular target: Calcium and integrin-binding protein 1 (Homo sapiens) (UniProt Q99828)
Sequence (Q99828 whole entry, looked up): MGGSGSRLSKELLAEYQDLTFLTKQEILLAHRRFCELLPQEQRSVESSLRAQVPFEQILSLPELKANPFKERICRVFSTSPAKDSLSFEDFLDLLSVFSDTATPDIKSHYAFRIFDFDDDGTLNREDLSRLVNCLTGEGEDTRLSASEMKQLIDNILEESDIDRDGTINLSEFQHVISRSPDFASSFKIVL
Assay: Primary qHTS for Identification of Calcium Integrin Binding Protein 1 (CIB1) Competitor (AID 1508620);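 note: GST tagged CIB1 binding a fluorescein labelled alphaIIb integrin peptide tracer; top concentration of the series differs between compounds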
Details: CIB1-GST / FITC-alphaIIb peptide fluorescence polarization; series mostly up to 57.7 µM
Outline: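 Fluorescence polarization competition: CIB1-GST (1 uM final) preincubated with compound 15 min at room temperature, then FITC-labeled alphaIIb peptide (100 nM final) added for another 15 min. Polarization read at Ex 480/Em 540.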

Row | Compound | Potency | activity change, negative = inhibition
1 | COc1cc2c(cc1O)C1(OC)Cc3ccc4c(c3C1N(C)CC2)OCO4 (centres undefined) | inactive | 
2 | CC(=O)O[C@@H]1C[C@]2(C)[C@@]3(CCC4[C@@]5(C)CC[C@H](O[C@@H]6O[C@H](C(=O)O)[C@@H](O)[C@H](O[C@@H]7O[C@H](CO)[C@H](O)[C@H](O)[C@H]7O[C@@H]7O[C@@H](C)[C@H](O)[C@@H](O)[C@H]7O[C@@H]7OC[C@](O)(CO)[C@H]7O)[C@H]6O[C@@H]6O[C@H](CO)[C@H](O)[C@H](O)[C@H]6O)C(C)(C)C5CC[C@]42C)O[C@@H](O)[C@]12C3CC(C)(C)[C@@H](OC(=O)/C=C/c1ccc(O)c(O)c1)[C@@H]2OC(=O)/C=C/c1ccccc1 (some centres undefined) |  | 2.91% [at 12.4 µM]
3 | CC[C@H](C)[C@@H]1NC(=O)[C@H](Cc2ccc(OC)cc2)NC(=O)CCCSC[C@@H](C(=O)N2CCC[C@H]2C(=O)N[C@@H](CC(C)C)C(=O)NCC(N)=O)NC(=O)[C@H](CC(N)=O)NC(=O)[C@H](CCC(N)=O)NC1=O (Y(Me)IQNCPLG-NH2; linker N-5 via X6) | inactive | 
4 | C=C(C)C(=O)O[C@H]1C[C@@](C)(OC(C)=O)[C@@]2(O)CC[C@@](C)(O)[C@H](OC(C)=O)[C@@]23OC(=O)C(COC)=C13 | inactive | 
5 | CCC(=O)O[C@]1(C(=O)CCl)[C@@H](C)C[C@H]2[C@@H]3C[C@H](F)C4=CC(=O)C=C[C@]4(C)[C@@]3(F)[C@@H](O)C[C@@]21C | inactive | 
6 | O=c1c2ccccc2nc2n1CCC2O (centres undefined) | inactive | 
7 | COc1cc(COC2OC(CO)C(O)C(O)C2O)cc(OC)c1O (centres undefined) | inactive | 
8 | C=C1CC2(C(=O)O)CC1CCC2C1(C)CCCC2(C)C(=O)OC(O)C21 (centres undefined) | inactive | 
9 | COC1=Cc2c(nc3n(c2=O)C(C)C(=O)NC3(O)C(C)C)OC=C1 (centres undefined) | inactive | 
10 | C=CC1(C)C=C2C(O)CC3C(C)(C(=O)O)CCCC3(C)C2CC1 (centres undefined) | inactive | 
11 | C=CC1(C)C=C2C(=O)CC3C(C)(C)CCCC3(C(=O)O)C2(O)CC1 (centres undefined) | inactive | 
12 | COc1cc(C2Oc3c(OC)cc(/C=C/C(=O)OC[C@H]4O[C@@H](OC(C)(C)C(=O)O)[C@H](O)[C@@H](O)[C@@H]4O)cc3C2CO)ccc1O (some centres undefined) | inactive | 
13 | C=C1CCC2(OC1)OC1CC3C4CC=C5CC(O)CC(O[C@@H]6OC[C@@H](O)[C@H](O)[C@H]6O)C5(C)C4CCC3(C)C1(O)C2C (some centres undefined) | inactive | 
14 | C=C1CC[C@@H]2[C@](C)(CO[C@@H]3O[C@H](CO)[C@@H](O)[C@H](O)[C@H]3O)CCC[C@@]2(C)[C@@H]1CCC1=CCOC1=O | inactive | 
15 | C=C[C@H]1[C@H](O[C@@H]2O[C@H](CO[C@@H]3OC[C@](O)(CO)[C@H]3O)[C@@H](O)[C@H](O)[C@H]2O)OC=C2C(=O)OCC[C@H]21 | inactive | 
16 | CC(=O)c1c(C)cc(O[C@@H]2O[C@H](CO)[C@@H](O)[C@H](O)[C@H]2O)cc1O | inactive | 
17 | CC(=O)Oc1cc2c(s1)CCN([C@H](C(=O)C1CC1)c1ccccc1F)C2 | inactive | 
18 | CC(=O)OC1C(O)C(C)=C(CCC(C)CC(=O)O)C2(C)CCCC(C)(C)C12 (centres undefined) | inactive | 
19 | CCn1cc(C2=NOC(C(=O)Nc3c(C)n(C)n(-c4ccccc4)c3=O)C2)c(C)n1 (centres undefined) | inactive | 
20 | O=C1NCc2nc3ccccc3c(=O)n2C1Cc1c[nH]c2ccccc12 (centres undefined) | inactive | 

Row | Compound | Potency | activity change, negative = inhibition
21 | O=C1Nc2ccc(O)cc2O[C@H]1O[C@@H]1O[C@H](CO)[C@@H](O)[C@H](O)[C@H]1O | inactive | 
22 | C=CCc1ccc(O[C@@H]2O[C@H](CO[C@@H]3O[C@H](CO)[C@@H](O)[C@H](O)[C@H]3O)[C@@H](O)[C@H](O)[C@H]2O)c(O)c1 | inactive | 
23 | O=C(O)C[C@H](O)C[C@H](O)/C=C/c1c(C2CC2)nc2ccccc2c1-c1ccc(F)cc1 | inactive | 
24 | C=C1CCC2C(C)(C)CC(=O)CC2(C)C1CCC(C)CCOC(C)=O (centres undefined) | inactive | 
25 | CC(C)C1=CC2=CCC3[C@](C)(CCC[C@@]3(C)C(=O)O)C2CC1O (some centres undefined) | inactive | 
26 | C[C@H]1C[C@H]2[C@@H]3CCC4=CC(=O)C=C[C@]4(C)[C@@]3(F)[C@@H](O)C[C@]2(C)[C@@]1(O)C(=O)COP(=O)(O)O | inactive | 
27 | CCOc1c2c(c(OCC)c3ccccc13)C(=O)N(c1ccc(CC(=O)NS(=O)(=O)c3ccccc3)cc1)C2 | inactive | 
28 | C=CCc1ccc(O[C@@H]2O[C@H](CO[C@@H]3O[C@@H](C)[C@H](O)[C@@H](O)[C@H]3O)[C@@H](O)[C@H](O)[C@H]2O)cc1 | inactive | 
29 | C[C@H]1[C@H](C)CC[C@]2(C(=O)O)CC[C@]3(C)C(=CC[C@@H]4[C@@]5(C)C[C@@H](O)[C@H](O)[C@@](C)(CO)[C@@H]5CC[C@]43C)[C@H]12 | inactive | 
30 | COC12CC3C(C(C)C1=CC(=O)O2)C(O)C(OC(C)=O)C1C(C)(C)C(OC(C)=O)CCC31C (centres undefined) | inactive | 
31 | CC1(CCC(=O)O)C(=O)C=CC23CC4CC(OC4(C)C2O)C13 (centres undefined) | inactive | 
32 | CO[C@@H]1CC[C@H](OC[C@]2(COC(=O)c3ccc(C)[nH]3)[C@H](OC(C)=O)CC[C@@]3(C)[C@@H]4CC=C(C)[C@@H](C5=C(O)C(=O)OC5O)[C@]4(C)CC[C@@H]32)O[C@H]1C (some centres undefined) | inactive | 
33 | CCC[C@@H]1C[C@@H](C(=O)N[C@@H]([C@H]2O[C@H](SC)[C@H](OP(=O)(O)O)[C@@H](O)[C@H]2O)[C@H](C)Cl)N(C)C1 | inactive | 
34 | C=CC1(C)CC(O)C2(CCC3C(C)(C(=O)O)CCCC3(C)C2=O)C1 (centres undefined) | inactive | 
35 | COC(=O)C1=CO[C@@H](O[C@@H]2O[C@H](CO)[C@@H](O)[C@H](O)[C@H]2O)[C@@H]2[C@@](C)(O)[C@@H](O)C[C@]12O | inactive | 
36 | CC(C)CC(=O)OC[C@H]1O[C@@](COC(=O)CC(C)C)(O[C@H]2O[C@H](CO)[C@@H](O)[C@H](O)[C@H]2OC(=O)CC(C)C)[C@@H](OC(=O)CC(C)C)[C@@H]1O | inactive | 
37 | CC1CCC2(C(=O)OC3OC(COC4OC(CO)C(O)C(O)C4O)C(O)C(O)C3O)CCC3(C)C(=CCC4C5(C)CCC(O)C(C)(C(=O)O)C5CCC43C)C2C1(C)O (centres undefined) | inactive | 
38 | NC(=O)Nc1cc(-c2ccc(CN3CCOCC3)c(F)c2)sc1C(=O)N[C@H]1CCCNC1 | inactive | 
39 | C/C=C(\C)C(=O)O[C@@H](C)[C@H]1CC[C@]2(O)C3CCC4C[C@@H](OC5CC(OC)C(OC6CC(OC)C(OC7CC(OC)C(OC8OC(C)C(OC9OC(CO)C(O)C(O)C9O)C(OC)C8O)C(C)O7)C(C)O6)C(C)O5)CC[C@]4(C)C3[C@H](O)[C@@H](O)[C@]12C (some centres undefined) |  | -0.005% [at 12.4 µM]
